# Data taken from PubChem BioAssay (EPA / NIEHS).
# Values joined by “and” are separate entries in the source; they are usually repeats but may differ in a detail not shown here. Equal values may be shown once. Active and inactive are the calls of the source. The calls were made as follows: active = hit-call score of the fitted dose curve at least 0.9, where 1 is the maximum; inactive = score below 0.9.
# Assay: ATG_NRF2_ARE_CIS: Attagene CIS-FACTORIAL HepG2 Assay for human Nuclear Factor Erythroid 2 Related Factor 2 (NFR2) response to Antioxidant Response Elements (ARE) (AID 2282992);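 as to AC50: reporter mRNA level measured by RT-PCR and capillary electrophoresis fluorescence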
# Conditions: HepG2 Attagene ARE/NRF2 reporter, transcription factor activity; actives raise or lower the signal
# Procedure, shortened: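 Cis-factorial assay: transfected HepG2 reporter library, 24 h dosing, mRNA readout via RT-PCR/CE; DMSO-referenced bidirectional analysis.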
SMILES,AC50,outcome
O=C(O)c1cc(I)cc(I)c1I,100 µM (active),–
C=CCCl,–,inactive
COCCl,–,inactive
COc1ccc(N)cc1,–,inactive
CC1(C)[C@H](/C=C2\CCSC2=O)[C@@H]1C(=O)OCc1coc(Cc2ccccc2)c1,35.8 µM (active),–
Nc1cccnc1,–,inactive
N#CCC#N,–,inactive
C=CCN=C=S,–,inactive
Brc1ccc(Br)cc1,–,inactive
C[CH2][Hg][S]c1ccccc1C(=O)O,0.3 µM (active),–
O=S(=O)(F)C(F)(F)C(F)(F)C(F)(F)C(F)(F)F,–,inactive
CCOC(=O)OC1=C(c2cc(C)ccc2C)C(=O)NC12CCC(OC)CC2 (centres undefined),69.8 µM (active),–
O=C(CCl)Nc1ccccc1,2.21 µM (active),–
C[C@H]1C(=O)O[C@@H]2CCN3CC=C(COC(=O)[C@](C)(O)[C@]1(C)O)[C@H]23,–,inactive
CCOP(=O)(OCC)SCCSCC,–,inactive
COC(=O)c1cc(Oc2ccc(Cl)cc2Cl)ccc1[N+](=O)[O-],56.8 µM (active),–
Clc1cc(C(Cl)(Cl)Cl)cnc1Cl,–,inactive
N#Cc1ccccc1Cl,–,inactive
C#CCO,–,inactive
C=CC(=O)OCC(COC(=O)C=C)(COC(=O)C=C)COC(=O)C=C,–,inactive

SMILES,AC50,outcome
CCCCOC(C)=O,–,inactive
N#Cc1ccncc1,–,inactive
OC[P+](CO)(CO)CO,30.2 µM (active) and 26.4 µM (active),–
N#CCCC(Br)(C#N)CBr (centres undefined),–,inactive
c1csc(-c2ccc(-c3cccs3)s2)c1,1.22 µM (active),–
OC(Cc1ccccc1Cl)(Cn1cncn1)C1(Cl)CC1 (centres undefined),–,inactive
C=CC(=O)[O][Sn]([CH2]CCC)([CH2]CCC)[CH2]CCC,0.111 µM (active),–
O=C1C=CC(=O)c2ccccc21,2.23 µM (active),–
CN(C)c1ccc(N=O)cc1,1.39 µM (active),–
CCCCCCCCCCCCCCC(Br)C(=O)O (centres undefined),30.1 µM (active),–
O=S1(=O)OC(c2cc(Br)c(O)c(Br)c2)(c2cc(Br)c(O)c(Br)c2)c2ccccc21,60.1 µM (active),–
Cc1ccccc1OP(=O)(Oc1ccccc1)Oc1ccccc1,12.3 µM (active),–
Brc1c(Br)c(Br)c(Oc2c(Br)c(Br)c(Br)c(Br)c2Br)c(Br)c1Br,–,inactive
COP(=S)(OC)Oc1cc(Cl)c(I)cc1Cl,8.28 µM (active),–
O=C1c2ccccc2C(=O)C1C(=O)C(c1ccccc1)c1ccc(Cl)cc1 (centres undefined),3.96 µM (active),–
c1cc[c]([Sb]([c]2ccccc2)[c]2ccccc2)cc1,70.3 µM (active),–
COc1ccc([N+](=O)[O-])cc1O,–,inactive
O=C(Nc1ccc(Br)cc1)c1cc(Br)cc(Br)c1O,2.91 µM (active),–
CCCCCCCCCCCCN(C)C,46.9 µM (active),–
